From ChEMBL document CHEMBL1961873, “Compounds: GSK PKIS; Assays: Nanosyn kinase panel” (2012) come the findings set out here.

The target in experiment [1] is Sphingosine kinase 1 (Homo sapiens) (UniProt Q9NYA1). To be noted: at 1 µM.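 Further: mean SPHK1 inhibition value reported from the GSK PKIS kinase panel screen.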
Experiment [2] concerns the target T1, Sphingosine kinase 2 (Homo sapiens) (UniProt Q9NRA0).
T1 sequence (whole entry): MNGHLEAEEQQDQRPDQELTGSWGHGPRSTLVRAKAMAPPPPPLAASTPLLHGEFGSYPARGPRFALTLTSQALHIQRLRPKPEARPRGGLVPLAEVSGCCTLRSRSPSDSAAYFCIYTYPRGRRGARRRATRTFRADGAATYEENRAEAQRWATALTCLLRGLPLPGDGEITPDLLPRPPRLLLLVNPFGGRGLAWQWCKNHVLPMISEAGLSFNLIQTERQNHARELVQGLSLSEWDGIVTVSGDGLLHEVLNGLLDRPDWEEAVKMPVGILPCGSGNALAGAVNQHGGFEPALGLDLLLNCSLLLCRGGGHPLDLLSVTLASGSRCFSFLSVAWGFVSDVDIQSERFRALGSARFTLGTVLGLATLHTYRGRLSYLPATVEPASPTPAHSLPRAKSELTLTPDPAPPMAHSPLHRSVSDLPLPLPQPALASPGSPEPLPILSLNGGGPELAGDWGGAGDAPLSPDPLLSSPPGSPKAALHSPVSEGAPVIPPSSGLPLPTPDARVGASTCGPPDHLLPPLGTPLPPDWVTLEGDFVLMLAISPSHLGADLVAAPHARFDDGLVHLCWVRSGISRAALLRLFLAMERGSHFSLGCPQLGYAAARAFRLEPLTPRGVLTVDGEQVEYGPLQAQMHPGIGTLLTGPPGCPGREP
The settings on record: at 0.1 µM.

Experiment [3] has as its target T1, Sphingosine kinase 2 (Homo sapiens). The settings on record: at 1 µM.
The target in experiment [4] is Casein kinase II subunit alpha (Homo sapiens) (UniProt P68400). The settings on record: at 0.1 µM.
For experiment [5] the target is unchanged. The settings on record: at 1 µM.
For experiment [6], the target named is T2, Inhibitor of nuclear factor kappa-B kinase subunit alpha (Homo sapiens) (UniProt O15111).
T2 sequence (whole entry): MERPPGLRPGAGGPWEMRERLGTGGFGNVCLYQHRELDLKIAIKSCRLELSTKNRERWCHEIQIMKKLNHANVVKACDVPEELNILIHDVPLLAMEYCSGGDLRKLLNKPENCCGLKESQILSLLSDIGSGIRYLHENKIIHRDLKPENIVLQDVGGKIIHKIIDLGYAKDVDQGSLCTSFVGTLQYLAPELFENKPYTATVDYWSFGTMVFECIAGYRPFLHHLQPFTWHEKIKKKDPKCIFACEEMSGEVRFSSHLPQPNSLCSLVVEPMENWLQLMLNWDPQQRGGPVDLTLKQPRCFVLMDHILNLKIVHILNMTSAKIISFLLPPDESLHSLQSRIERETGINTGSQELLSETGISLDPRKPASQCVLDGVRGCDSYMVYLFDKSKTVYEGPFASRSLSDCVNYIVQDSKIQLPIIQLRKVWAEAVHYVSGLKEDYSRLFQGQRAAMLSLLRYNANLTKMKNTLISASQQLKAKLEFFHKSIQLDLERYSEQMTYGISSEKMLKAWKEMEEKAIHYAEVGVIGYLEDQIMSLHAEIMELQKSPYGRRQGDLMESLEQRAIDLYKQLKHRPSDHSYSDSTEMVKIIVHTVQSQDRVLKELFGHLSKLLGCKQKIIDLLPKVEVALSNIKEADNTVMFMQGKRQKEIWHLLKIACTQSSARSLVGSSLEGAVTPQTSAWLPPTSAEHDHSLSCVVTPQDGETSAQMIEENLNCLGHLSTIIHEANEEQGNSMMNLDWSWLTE
The settings on record: at 0.1 µM.

Experiment [7] concerns the target T2, Inhibitor of nuclear factor kappa-B kinase subunit alpha (Homo sapiens). The settings on record: at 1 µM.
Experiment [8] has as its target T3, Inhibitor of nuclear factor kappa-B kinase subunit beta (Homo sapiens) (UniProt O14920).
T3 sequence (whole entry): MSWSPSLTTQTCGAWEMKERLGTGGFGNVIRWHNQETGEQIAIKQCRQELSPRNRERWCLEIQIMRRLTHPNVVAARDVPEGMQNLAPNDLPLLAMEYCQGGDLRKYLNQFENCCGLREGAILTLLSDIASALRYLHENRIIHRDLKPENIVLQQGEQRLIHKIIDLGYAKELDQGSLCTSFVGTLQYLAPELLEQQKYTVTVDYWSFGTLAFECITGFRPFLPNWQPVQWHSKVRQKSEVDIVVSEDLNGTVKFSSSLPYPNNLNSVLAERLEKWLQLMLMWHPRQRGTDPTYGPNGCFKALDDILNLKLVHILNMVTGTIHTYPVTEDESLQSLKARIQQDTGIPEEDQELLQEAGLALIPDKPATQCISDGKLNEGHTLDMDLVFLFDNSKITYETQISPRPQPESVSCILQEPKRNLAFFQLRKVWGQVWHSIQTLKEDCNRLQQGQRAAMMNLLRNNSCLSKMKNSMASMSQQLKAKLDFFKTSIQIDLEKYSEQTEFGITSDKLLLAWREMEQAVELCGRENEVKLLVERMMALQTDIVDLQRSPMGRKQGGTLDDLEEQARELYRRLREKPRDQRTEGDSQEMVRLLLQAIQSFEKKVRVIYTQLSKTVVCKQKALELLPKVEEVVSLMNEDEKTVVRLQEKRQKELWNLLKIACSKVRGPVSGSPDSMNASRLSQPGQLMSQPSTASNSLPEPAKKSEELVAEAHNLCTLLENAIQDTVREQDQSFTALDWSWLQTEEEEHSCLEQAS
To be noted: at 0.1 µM.

Experiment [9] has as its target T3, Inhibitor of nuclear factor kappa-B kinase subunit beta (Homo sapiens). The settings on record: at 1 µM.
Experiment [10] deals with T4, Inhibitor of nuclear factor kappa-B kinase subunit epsilon (Homo sapiens) (UniProt Q14164).
T4 sequence (whole entry): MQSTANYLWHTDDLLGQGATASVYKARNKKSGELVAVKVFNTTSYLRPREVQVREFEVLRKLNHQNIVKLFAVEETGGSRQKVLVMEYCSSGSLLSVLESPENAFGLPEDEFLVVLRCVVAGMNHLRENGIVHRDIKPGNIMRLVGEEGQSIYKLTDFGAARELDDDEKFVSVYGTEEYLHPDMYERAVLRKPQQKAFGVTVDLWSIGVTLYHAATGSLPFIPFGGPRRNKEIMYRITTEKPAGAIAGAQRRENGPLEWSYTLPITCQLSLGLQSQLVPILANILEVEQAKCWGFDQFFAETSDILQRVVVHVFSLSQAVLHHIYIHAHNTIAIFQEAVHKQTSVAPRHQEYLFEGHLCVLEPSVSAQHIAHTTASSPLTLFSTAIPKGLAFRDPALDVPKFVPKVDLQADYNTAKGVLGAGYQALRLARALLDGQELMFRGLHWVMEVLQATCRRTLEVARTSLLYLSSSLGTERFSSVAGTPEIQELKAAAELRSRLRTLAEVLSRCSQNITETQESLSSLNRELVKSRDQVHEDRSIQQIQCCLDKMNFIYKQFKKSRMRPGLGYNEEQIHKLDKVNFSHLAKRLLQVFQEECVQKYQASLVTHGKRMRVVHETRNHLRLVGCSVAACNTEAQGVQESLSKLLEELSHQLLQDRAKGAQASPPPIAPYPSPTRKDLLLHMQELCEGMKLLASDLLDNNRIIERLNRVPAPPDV
To be noted: at 0.1 µM.

Sequence of Sphingosine kinase 1 (Homo sapiens) (Q9NYA1 whole entry): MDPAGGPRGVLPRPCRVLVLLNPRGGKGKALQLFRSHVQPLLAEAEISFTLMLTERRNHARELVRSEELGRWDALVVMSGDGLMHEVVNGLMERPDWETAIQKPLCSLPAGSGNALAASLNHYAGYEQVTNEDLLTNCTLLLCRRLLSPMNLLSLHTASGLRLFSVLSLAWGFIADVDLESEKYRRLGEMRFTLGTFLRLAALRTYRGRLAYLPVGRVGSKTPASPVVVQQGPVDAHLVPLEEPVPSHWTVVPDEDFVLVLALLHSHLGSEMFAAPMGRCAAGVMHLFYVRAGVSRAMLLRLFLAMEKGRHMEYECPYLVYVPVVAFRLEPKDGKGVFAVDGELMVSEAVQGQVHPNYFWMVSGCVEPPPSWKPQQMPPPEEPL
Sequence of Casein kinase II subunit alpha (Homo sapiens) (P68400 whole entry, looked up): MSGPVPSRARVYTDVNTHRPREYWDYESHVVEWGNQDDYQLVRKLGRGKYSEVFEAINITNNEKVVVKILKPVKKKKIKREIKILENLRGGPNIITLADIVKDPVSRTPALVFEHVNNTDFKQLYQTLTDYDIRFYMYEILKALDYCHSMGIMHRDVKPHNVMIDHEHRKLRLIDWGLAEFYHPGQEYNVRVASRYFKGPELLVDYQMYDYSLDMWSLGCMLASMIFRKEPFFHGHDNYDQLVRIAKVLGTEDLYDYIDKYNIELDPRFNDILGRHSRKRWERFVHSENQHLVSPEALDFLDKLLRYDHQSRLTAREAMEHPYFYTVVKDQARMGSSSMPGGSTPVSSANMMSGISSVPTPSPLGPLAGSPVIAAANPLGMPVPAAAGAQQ

A word on the inhibition: it is the relative decrease from the control value, in per cent. With `CN(C)c1cc2c(Nc3ccc4nc(Cc5ccccc5)[nH]c4c3)ncnc2cn1`, the inhibition in experiment [1] was -4.39%; in [2] it was -0.89%; in experiment [3] it was -0.82%; in [4], 3.31%; in [5] it was 1.45%; in experiment [6], 9.26%. Also, the inhibition in experiment [7] was 9.4%; in [8] it was 7.48%; in [9] it was 6.68%; in experiment [10], 17.5%.
For `Fc1cccc(COc2ccc(Nc3ncnc4cc(-c5ccc[nH]5)sc34)cc2Cl)c1`, the inhibition is 4.94% in [1]; 0.87% in experiment [2]; -0.25% in experiment [3]; 1.61% in experiment [4]; 2.66% in experiment [5]; 2.16% in [6]. The inhibition stood at 1.99% in [7], 2.5% in experiment [8], 1.35% in experiment [9] and 2.66% in experiment [10].
Regarding `NC(=O)c1cccc(Nc2nccc(Nc3cccc4[nH]ncc34)n2)c1`, the inhibition in experiment [1] was -1.98%; in experiment [2], -0.9%; in experiment [3], 0.58%; in [4], -0.25%; in experiment [5] it was 3.56%; in experiment [6], 7.29%. Further, the inhibition in experiment [7] was 41%; in [8], -0.17%; in experiment [9] it was 17.4%; in [10], -3.38%.
As to `CS(=O)(=O)CCN(CC#N)Cc1ccc(-c2ccc3ncnc(Nc4ccc(OCc5cccc(F)c5)c(Cl)c4)c3c2)o1`, the inhibition was -0.02% in experiment [1]; -0.3% in experiment [2]; -0.75% in experiment [3]; 5.37% in [4]; 1.72% in experiment [5]; 4.16% in experiment [6]. In addition, the inhibition was determined as 2.09% in experiment [7], 3.6% in experiment [8], 3.73% in experiment [9] and 1.37% in experiment [10].
As to `COc1cccc(-n2ncc3c(N/N=C/c4cccc(F)c4)ncnc32)c1`, the inhibition was -2.05% in experiment [1]; 3.58% in experiment [2]; -0.22% in experiment [3]; 1.77% in [4]; 11.4% in experiment [5]; -0.08% in experiment [6]. Moreover, the inhibition stood at 6.98% in experiment [7], 2.27% in [8], 0.31% in experiment [9] and 3.6% in experiment [10].
Take `CCc1cccc(NC(=O)Nc2ccc(Oc3ccc4nc(NC(=O)OC)[nH]c4c3)cc2)c1`: the inhibition was -3.46% in experiment [1]; -1.39% in [2]; -2.51% in experiment [3]; 1.32% in [4]; 4.86% in experiment [5]; 4.74% in experiment [6]. Moreover, the inhibition was -0.97% in experiment [7], 3.09% in experiment [8], 2.83% in [9] and 2.77% in experiment [10].
As for `O=C1NC(=O)C(c2cccc(Cl)c2)=C1Nc1ccc(O)c(Cl)c1`, the inhibition in [1] was -1.72%; in experiment [2], -1.48%; in experiment [3], -0.07%; in experiment [4] it was -2.69%; in experiment [5] it was -1.28%; in experiment [6] it was 0.7%. Also, the inhibition is 0.73% in experiment [7], -0.95% in experiment [8], -3.39% in experiment [9] and -0.3% in experiment [10].
Turning to `CC1=C(C(=O)Nc2ccc3[nH]ncc3c2)C(c2ccc(F)cc2)NC(=O)N1` (stereo not given), the inhibition in [1] is -2.09%; in experiment [2], -0.06%; in [3], -0.16%; in [4] it was 1.87%; in [5] it was 0.86%; in experiment [6], 0.45%. For the same compound, the inhibition was found to be 7.79% in [7], 1.68% in experiment [8], 1.73% in [9] and 1.7% in [10].
